Results: the supplement of paper PMC8728848
The full list was thinned out, with the strongest signals kept by preference.

Assays:
Assay in all cases: glycan array binding signal (z-score within array); higher = stronger binding
Neu5Gc(a2-3)Gal(b1-4)Glc = settings: glycan notation: IUPAC condensed, linker removed
Outline: (§1)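 Glycan array data came from 3228 arrays in the Consortium for Functional Glycomics database, and only arrays with an available protein sequence were kept. Glycan names were put into IUPAC-condensed notation, and columns mapping to the same glycan were averaged. The binding signal is a within-array Z-score, averaged across arrays of one protein sequence run at different concentrations or buffers and across linkers. A negative Z-score can be read as non-binding.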

[1] = test system: Neu5Gc(a2-8)Neu5Gc(a2-3)Gal(b1-4)GlcNAc; settings: glycan notation: IUPAC condensed, linker removed; mutation: R125K
Outline: as §1

[2] = test system: Neu5Gc(a2-3)Gal(b1-4)[Fuc(a1-3)]GlcNAc; settings: glycan notation: IUPAC condensed, linker removed
Outline: as §1

Neu5Gc(a2-6)GalNAc = settings: glycan notation: IUPAC condensed, linker removed
Outline: as §1

[3] = test system: Neu5Gc(b2-6)Gal(b1-4)GlcNAc; settings: glycan notation: IUPAC condensed, linker removed
Outline: as §1

Chain of SRLC (Mus musculus), Q8VIF6 (Q8VIF6 other isoform, or with tags, fused parts or gaps): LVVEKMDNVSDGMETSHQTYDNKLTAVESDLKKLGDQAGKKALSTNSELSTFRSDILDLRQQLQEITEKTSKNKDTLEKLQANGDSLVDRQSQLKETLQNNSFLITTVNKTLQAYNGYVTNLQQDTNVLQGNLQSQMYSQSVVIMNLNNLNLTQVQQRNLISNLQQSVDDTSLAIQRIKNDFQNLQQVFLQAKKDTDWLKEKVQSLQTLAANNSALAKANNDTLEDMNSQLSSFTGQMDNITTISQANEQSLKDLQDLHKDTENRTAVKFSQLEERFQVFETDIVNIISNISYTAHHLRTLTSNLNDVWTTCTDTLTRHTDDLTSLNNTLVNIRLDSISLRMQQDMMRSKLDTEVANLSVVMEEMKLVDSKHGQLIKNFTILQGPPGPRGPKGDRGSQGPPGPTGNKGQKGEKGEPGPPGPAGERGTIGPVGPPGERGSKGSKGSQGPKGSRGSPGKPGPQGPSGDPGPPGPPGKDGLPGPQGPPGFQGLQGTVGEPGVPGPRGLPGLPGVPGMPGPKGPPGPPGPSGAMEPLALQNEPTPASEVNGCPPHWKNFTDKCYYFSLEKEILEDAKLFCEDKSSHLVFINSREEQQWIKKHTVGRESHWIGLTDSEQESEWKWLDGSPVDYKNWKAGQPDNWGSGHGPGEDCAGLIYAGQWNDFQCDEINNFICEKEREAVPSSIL
Chain of 6RG (Lolium perenne) (chain, as listed by the source): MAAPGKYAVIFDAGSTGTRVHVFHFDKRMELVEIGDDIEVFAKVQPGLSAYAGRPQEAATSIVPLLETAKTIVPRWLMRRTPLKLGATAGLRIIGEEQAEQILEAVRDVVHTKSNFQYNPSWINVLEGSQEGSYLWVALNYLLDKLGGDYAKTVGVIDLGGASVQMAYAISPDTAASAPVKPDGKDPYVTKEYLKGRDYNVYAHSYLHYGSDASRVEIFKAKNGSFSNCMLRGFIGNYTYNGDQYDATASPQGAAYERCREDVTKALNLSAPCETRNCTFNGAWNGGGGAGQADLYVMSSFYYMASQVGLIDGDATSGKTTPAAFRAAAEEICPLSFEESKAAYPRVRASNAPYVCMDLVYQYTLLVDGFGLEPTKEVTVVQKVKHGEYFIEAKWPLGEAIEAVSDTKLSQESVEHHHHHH
Chain of PILRb (Mus musculus), Q2YSF2 (Q2YSF2 entry or part of it): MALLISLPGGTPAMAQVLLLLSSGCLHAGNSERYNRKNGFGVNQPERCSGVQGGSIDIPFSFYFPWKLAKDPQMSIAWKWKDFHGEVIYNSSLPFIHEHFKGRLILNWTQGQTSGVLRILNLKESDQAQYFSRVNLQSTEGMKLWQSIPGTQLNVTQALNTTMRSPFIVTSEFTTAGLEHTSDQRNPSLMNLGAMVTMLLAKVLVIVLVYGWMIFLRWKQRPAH
Chain of C3b (Homo sapiens), P01024 (P01024 23-667): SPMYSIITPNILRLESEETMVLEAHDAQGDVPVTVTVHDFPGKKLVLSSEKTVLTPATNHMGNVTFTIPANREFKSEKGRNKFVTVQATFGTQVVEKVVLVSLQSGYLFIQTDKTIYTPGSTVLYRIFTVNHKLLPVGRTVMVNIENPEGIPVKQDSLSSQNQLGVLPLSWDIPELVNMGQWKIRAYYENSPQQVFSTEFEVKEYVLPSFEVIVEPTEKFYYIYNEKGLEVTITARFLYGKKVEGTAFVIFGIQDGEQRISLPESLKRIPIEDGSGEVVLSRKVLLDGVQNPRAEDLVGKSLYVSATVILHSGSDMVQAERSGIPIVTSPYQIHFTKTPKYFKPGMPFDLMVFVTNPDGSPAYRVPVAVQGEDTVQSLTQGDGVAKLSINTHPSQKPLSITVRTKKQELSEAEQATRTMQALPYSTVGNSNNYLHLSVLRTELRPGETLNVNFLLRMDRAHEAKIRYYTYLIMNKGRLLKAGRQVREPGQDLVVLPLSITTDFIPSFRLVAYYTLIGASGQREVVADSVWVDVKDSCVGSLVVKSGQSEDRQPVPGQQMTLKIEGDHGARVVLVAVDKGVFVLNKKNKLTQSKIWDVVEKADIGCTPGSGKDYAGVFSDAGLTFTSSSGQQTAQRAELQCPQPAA
Chain of Aggrecan (Rattus norvegicus), NP_071526 (chain, as listed by the source): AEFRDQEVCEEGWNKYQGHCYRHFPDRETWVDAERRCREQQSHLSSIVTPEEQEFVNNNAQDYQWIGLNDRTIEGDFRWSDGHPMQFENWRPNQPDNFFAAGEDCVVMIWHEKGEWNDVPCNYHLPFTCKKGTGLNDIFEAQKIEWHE

For Siglec-8 (Homo sapiens), Q9NYZ4, the “glycan array binding signal (z-score)” value (Neu5Gc(a2-3)Gal(b1-4)Glc) was -0.088 and the “glycan array binding signal (z-score)” value [1] was -0.526.

With SRLC (Mus musculus), Q8VIF6 the “glycan array binding signal (z-score)” value (Neu5Gc(a2-3)Gal(b1-4)Glc) was -0.188.

With Aggrecan (Rattus norvegicus), NP_071526 the “glycan array binding signal (z-score)” value [2] was -0.152.

In the case of 6RG (Lolium perenne), the “glycan array binding signal (z-score)” value (Neu5Gc(a2-6)GalNAc) is reported as -0.128.

With C3b (Homo sapiens), P01024 the “glycan array binding signal (z-score)” value (Neu5Gc(a2-6)GalNAc) was -0.982.

For PILRb (Mus musculus), Q2YSF2, the “glycan array binding signal (z-score)” value [3] was -0.093.
